# According to PubChem BioAssay (NCI):
# Compounds without any hit were thinned out: in the full panel of roughly 83,000, 20% have a hit.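 Results are percent growth after 48 hours of single-concentration exposure. 100 means growth as in untreated cells, lower positive values show inhibition; negative values down to -100 show cell death.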 A number with no mark means an inactive call. Activity calls are given as the source filed them. The calls were made as follows: active = growth percent below 10; inactive = the rest.
# Columns and labels:
# Assay in all cases: NCI-60 one-dose screen, 48 h (100 = growth as untreated, 0 = no growth, -100 = all killed)
# Conditions in all cases: 10 µM unless noted
# T-47D breast = test system: T-47D breast
# BT-549 breast = test system: BT-549 breast
# MDA-MB-435 melanoma = test system: MDA-MB-435 melanoma
# SW-620 colon = test system: SW-620 colon
# MCF7 breast = test system: MCF7 breast
# HCT-116 colon = test system: HCT-116 colon
# HCC-2998 colon = test system: HCC-2998 colon
# KM12 colon = test system: KM12 colon
SMILES,growth (T-47D breast),growth (BT-549 breast),growth (MDA-MB-435 melanoma),growth (SW-620 colon),growth (MCF7 breast),growth (HCT-116 colon),growth (HCC-2998 colon),growth (KM12 colon)
N#Cc1c(N)n2c(nc1=Nc1ccc([N+](=O)[O-])cc1)sc1cc(Cl)ccc12,78.2%,116%,97.9%,96.4%,77.6%,94.3%,144%,97.2%
COc1ccc(CN2C(=O)/C(=C\c3cc(OC)c(OC)c(OC)c3)c3ccccc32)cc1,-2.48% (active),24.5%,-10.9% (active),-40.3% (active),7.23% (active),-93.8% (active),16.9%,-23.7% (active)
CN1C[C@@H](c2ccc(Cl)cc2)[C@]2(NC(=S)N(c3ccc(F)c(Cl)c3)C2=O)[C@@]12C(=O)NC1C=CC(Cl)=C[C@H]12 (stereo partly specified),21%,21.6%,56.8%,62.2%,18%,-49% (active),77.8%,55%
CCn1c(Sc2nnc(NC(C)=O)s2)nc2c1c(=O)n(C)c(=O)n2C,93%,92.8%,98.1%,96.1%,94.8%,97%,92%,106%
CN(C)c1ccc(/C=C/c2c(F)cccc2F)cc1,58.3%,94.7%,101%,104%,49.7%,91.8%,95.1%,91.7%
CCCCS(=O)(=O)Oc1ccc(-c2nc(C)c(C(=O)OCC)s2)cc1C=O,80.6%,72.2%,37.1%,30.2%,35.6%,8.67% (active),94.4%,57%
C[C@@H]1CC[C@@H]2[C@@H]1[C@H](OC(=O)/C=C/c1ccccc1)[C@]1(CCCOCCOCCOCCOC(=O)CCCC[C@@H]3SC[C@@H]4NC(=O)N[C@@H]43)C[C@@H](OC(=O)CO)[C@@]2(C)O1,92.4%,99.4%,99.7%,102%,102%,92.7%,104%,102%
C=C(C=O)C1CCC2(C(=O)O)CCC3(C)C(CCC4C5(C)CCC(O)C(C)(C)C5CCC43C)C12 (stereo unspecified),45%,17.4%,16%,-14.5% (active),6.07% (active),-92.3% (active),-85.2% (active),-87.8% (active)
O=C(/C=C/C12c3ccccc3C(c3ccccc31)C1C(=O)NC(=O)C12)c1ccccc1 (stereo unspecified),51.7%,23.6%,13.8%,19.1%,9.25% (active),14.3%,10.4%,9.85% (active)
COc1cc(-c2ccc(-c3ccc(C(=N)N)nc3)s2)cc(OC)c1OC,66.2%,89.8%,37.1%,29.2%,-1.33% (active),0.952% (active),12.1%,49.1%
CCOC(=O)c1sc2ccc(NCc3nc[nH]c3C)cc2c1NC(=O)c1cc(OC)c(OC)c(OC)c1,76.2%,94.8%,71.7%,79.8%,62.6%,55.4%,106%,93.7%
Cc1ccc(C)c2c1C(=O)OC2=O,96.1%,104%,114%,107%,93.5%,96.4%,118%,109%
COc1ccc(C2CC(c3cnccn3)=NN2)cc1OC (stereo unspecified),98.7%,83.1%,117%,109%,92.8%,85.7%,99.4%,109%
O=C(/C=C/C12c3ccccc3C(c3ccccc31)C1C(=O)N(c3ccccc3)C(=O)C12)c1ccc(Cl)cc1 (stereo unspecified),30.4%,16.1%,0.197% (active),7.56% (active),18.4%,-18% (active),-24% (active),7.23% (active)
CCCCCCNc1cc(C)nc2ccc(OC)cc12,52.1%,75.5%,64.6%,68.7%,58.8%,28.5%,48.4%,66.3%
O=C1Nc2ccccc2/C1=N/N=C/c1ccsc1,87%,112%,105%,97.8%,49.5%,103%,108%,102%

SMILES,growth (T-47D breast),growth (BT-549 breast),growth (MDA-MB-435 melanoma),growth (SW-620 colon),growth (MCF7 breast),growth (HCT-116 colon),growth (HCC-2998 colon),growth (KM12 colon)
CN(C)c1ccc2cc(-c3ccc(Cl)c(Cl)c3)c(N)nc2c1,18.6%,48.3%,22.4%,30.1%,24.3%,13.3%,44.7%,28.9%
Nc1nc(N)c(-c2ccc(Cl)cc2)c(/C=C/c2ccc([N+](=O)[O-])cc2)n1,84.7%,92.3%,41.9%,26.4%,82.2%,48.9%,77.6%,83.1%
COc1cc2oc3cc(C)oc(=O)c3c2cc1OC,89.8%,109%,97.7%,103%,98%,90.4%,92.4%,105%
Clc1ccc(/C=C/c2nc(Nc3ccc(Cl)cc3)c3ccccc3n2)cc1,91.2%,107%,109%,103%,80.9%,99.1%,106%,109%
N#Cc1c(-c2ccccc2)nc(SCC2CO2)nc1N1CCOCC1 (stereo unspecified),15.4%,11.4%,69.3%,84.4%,44.8%,95%,101%,87.1%
CCOc1ccc2nc(-c3cccc(OCC(=O)NC(C)C)c3)nc(Nc3ccc(-c4cn[nH]c4)cc3)c2c1,-25.2% (active),-44.2% (active),6.53% (active),7.06% (active),-16.8% (active),5.64% (active),24.6%,5.29% (active)
O=C1CSC(c2ccc(O)cc2)N1c1nnc(Cn2cnnc2)o1 (stereo unspecified),92.3%,55.8%,-1.5% (active),67.4%,84%,93%,112%,49.9%
CCCCCCCCN(CCCCCCCC)C(=N)c1ccnc2ccccc12,-62.9% (active),66.2%,-82.3% (active),-68.1% (active),-74.6% (active),-92.3% (active),-84.1% (active),-82.7% (active)
CC1=CC(=O)C(C(C)C)=CC1=Nc1cc(Br)c(O)c(Br)c1,75.5%,26.4%,-11.7% (active),27.3%,23.2%,1.14% (active),-43.5% (active),-1.83% (active)
Cc1[nH]c(-c2nc3ccccc3[nH]2)c(C)c1C(=O)NNc1ccc(Cl)cc1,85.1%,105%,97.8%,99.6%,87.6%,94%,108%,95.5%
COc1cc2c(cc1OC)-c1ccc3cc4c(cc3c1N(CCCN(C)C)C2)OCO4,54.6%,41.2%,44%,25.2%,26%,9.53% (active),64.6%,38.4%
O=C(CCc1nc(-c2cccc(Cl)c2)no1)Nc1ccccn1,107%,95.7%,105%,103%,90.2%,99.1%,97.7%,98%
CC(=O)c1cc2c(o1)C(=O)c1ccccc1C2=O,-25.3% (active),-87.7% (active),-94.4% (active),-77.4% (active),-65.6% (active),-83.6% (active),-87.8% (active),-63.6% (active)
O=C1CSC(c2ccccc2O)N1c1nnc(Cn2cnnc2)o1 (stereo unspecified),71.2%,87.7%,97.8%,105%,54.6%,88.6%,77.5%,84.3%
Cc1c(Cl)cccc1NS(=O)(=O)c1ccccc1,109%,105%,101%,106%,107%,104%,109%,116%
CCCCCCCSc1ccc(C(=O)O)cc1,107%,112%,96%,105%,84.3%,99.3%,114%,116%
